# Laboratory results reported in the supplement of paper PMC6555819.
# Assays:
# Experiment in all cases: PBM binding z-score (relative to random genomic background probes); higher = stronger binding; sequences stand for … in GC…GCGATTGACAGCGTAGAATGAAGG
# [1] = tested on: FXR:RXRa (NR concentration 270 nM, RXRa partner concentration 90 nM)
# Outline: (§1)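 Binding buffer was PBS pH 7.4 with 2% milk, 0.02% Triton X-100, 1 mM DTT, 0.2 mg/mL BSA and 0.4 mg/ml salmon testes DNA. In it, ligand-free nuclear receptor dimers were incubated 1 h on custom Agilent 4×180K protein-binding microarrays carrying double-stranded probes. Antibodies against each partner (one per run) detected binding, and z-scores were calculated against random background probes after regression normalization of scanned fluorescence.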
# [2] = tested on: LXRa:RXRa (NR concentration 270 nM, RXRa partner concentration 90 nM)
# Outline: as §1
# [3] = tested on: LXRa homodimer (NR concentration 270 nM)
# Outline: as §1
# [4] = tested on: LXRb:RXRa (NR concentration 270 nM, RXRa partner concentration 90 nM)
# Outline: as §1
# [5] = tested on: LXRb homodimer (NR concentration 270 nM)
# Outline: as §1
# [6] = tested on: PPARa:RXRa (NR concentration 270 nM, RXRa partner concentration 90 nM)
# Outline: as §1
# [7] = tested on: PPARg:RXRa (NR concentration 180 nM, RXRa partner concentration 90 nM)
# Outline: as §1
# [8] = tested on: PPARg:RXRa 270nM:90nM, anti-RXR (NR concentration 270 nM, RXRa partner concentration 90 nM)
# Outline: as §1
# [9] = tested on: PPARg:RXRa 30nM:10nM, anti-RXR (NR concentration 30 nM, RXRa partner concentration 10 nM)
# Outline: as §1
# [10] = tested on: PPARg:RXRa 90nM:30nM, anti-RXR (NR concentration 90 nM, RXRa partner concentration 30 nM)
# Outline: as §1
# [11] = tested on: PPARg:RXRa DBDmut IVT, anti-RXR (DBD mutation: RXRa K156A/R161A, NR concentration 270 nM, RXRa partner concentration 90 nM)
# Outline: as §1
# [12] = tested on: PPARg:RXRa IVT, anti-PPARg (NR concentration 270 nM, RXRa partner concentration 90 nM)
# Outline: as §1
# [13] = tested on: PPARg DBDmut:RXRa IVT, anti-PPARg (DBD mutation: PPARg1 K132A/R137A, NR concentration 270 nM, RXRa partner concentration 90 nM)
# Outline: as §1
# [14] = tested on: PPARg DBDmut IVT, anti-PPARg (DBD mutation: PPARg1 K132A/R137A, NR concentration 270 nM)
# Outline: as §1
# [15] = tested on: PPARg homodimer (NR concentration 180 nM)
# Outline: as §1
# [16] = tested on: PXR:RXRa (NR concentration 270 nM, RXRa partner concentration 90 nM)
# Outline: as §1
# [17] = tested on: PXR homodimer (NR concentration 270 nM)
# Outline: as §1
# [18] = tested on: RARa:RXR (NR concentration 270 nM, RXRa partner concentration 90 nM)
# Outline: as §1
# [19] = tested on: RARa homodimer (NR concentration 270 nM)
# Outline: as §1
# [20] = tested on: RARb:RXRa (NR concentration 270 nM, RXRa partner concentration 90 nM)
# Outline: as §1
Sequence,PBM binding z-score [1],PBM binding z-score [2],PBM binding z-score [3],PBM binding z-score [4],PBM binding z-score [5],PBM binding z-score [6],PBM binding z-score [7],PBM binding z-score [8],PBM binding z-score [9],PBM binding z-score [10],PBM binding z-score [11],PBM binding z-score [12],PBM binding z-score [13],PBM binding z-score [14],PBM binding z-score [15],PBM binding z-score [16],PBM binding z-score [17],PBM binding z-score [18],PBM binding z-score [19],PBM binding z-score [20]
CTCGAAAGGTGGGTTGAGGTGAGTATACGGATAA,0.825,0.397,0.00532,1.1,0.353,1.22,0.158,0.31,-0.0559,-0.00652,0.207,0.842,0.168,0.0199,0.652,1.01,0.754,1.22,0.749,0.866
ATATGTAGGTGAGCTGGGGTCATTCAGACTAGGC,4.23,3.62,0.762,4.15,0.598,5.85,7.13,5.75,3.65,5.74,7.57,7.41,3.98,2.99,1.94,6.35,3.01,5.85,0.796,3.08
CGAACGAGGGCTTGAGTTGATAGCAAATGCCGAT,-0.357,-0.589,-0.512,-0.688,-0.924,-0.425,0.25,-0.478,-0.548,-0.639,0.359,-0.447,-0.831,-1.02,-0.915,-0.245,-0.409,-0.285,-0.522,-0.252
ACTATGAGTTGAGACGAGGGCAACCGATAGGTTG,1.25,0.578,-0.194,0.311,-0.0217,0.709,0.835,0.44,0.0728,0.0976,-0.225,0.397,0.408,-0.21,0.118,3.34,0.321,1.23,-0.00647,1.32
AGTCAAATTTCAGGACGAGGTAACGTAAAGCACG,0.0503,-0.145,0.0565,0.0191,-0.153,-0.229,0.688,-0.178,-0.0529,-0.261,-0.406,0.239,0.677,0.285,0.523,-0.111,0.169,0.428,0.17,0.269
TATCCTAGGTCATTCAGGGGCCAGTATAGAAAGC,5.25,5.67,4.76,3.96,4.11,4.18,3.29,3.8,1.64,3.05,4.17,4.85,1.68,2.21,3.21,3.08,0.861,3.84,1.26,4.08
CCTAGAAGGCCAATCTGGGTCACTCAAGGCTTGA,1.99,3.1,-0.29,2.04,-0.793,3.72,2.93,2.57,0.176,1.97,3.74,4.78,-0.238,-1.07,1.21,1.86,-0.344,2.12,0.185,2.4
GATACAGGGTCAGCTAGGGGCCAGAGTATGGAAA,5.14,2.64,-0.494,2.7,-0.084,4.79,3.88,3.46,0.617,1.94,1.75,2.41,-0.163,-0.667,3.15,2.94,-0.0214,4.97,0.262,4.22
TGAATGAGGTAAAAGATCAGGGAACGTGGCGTCG,0.359,-0.0204,-0.712,-0.13,-0.307,2.5,3.68,5.02,3.41,5.53,0.669,2.02,0.836,-0.202,0.305,-0.0852,-0.139,0.545,-0.524,0.0467
TTACCAAGGTGAAAGTTCGTTGATGCACGCCTTG,1.93,1.83,0.114,1.35,-0.561,4.14,6.03,6.53,4.84,6.63,1.85,4.23,0.268,0.287,0.78,2.73,1.54,2.73,0.264,2.24
ACTAGATGGTCAGCTGAGGTCACACACAATTCGG,4.73,3.89,2.33,3.48,0.584,3.6,1.95,2.13,0.736,1.61,0.982,2.14,1.06,0.428,2.89,5.58,1.53,4.43,1.34,3.75
CCAGGCAGGTGAAAGGTAACTCAGTCTGGTACGC,0.326,0.496,-0.353,0.47,-0.921,3.13,5.95,6.52,4.44,7.19,2.16,3.13,-1.38,-0.814,1.59,0.457,-0.265,1.53,-0.973,1.02
CCGACTGGGGCATAAGGTTACAATAAGCCAGCCC,0.415,1.46,-0.348,0.936,-0.85,1.9,2.58,3.36,0.985,2.68,3.12,3.35,-1.72,-1.42,0.586,0.38,-0.291,1.17,-0.0919,1.58
TCTTGTAGACCAAGCAGGTTAAGAAAGCCTGAGT,0.286,0.184,-0.371,-0.086,-0.534,0.881,-0.307,1.12,2.54,1.77,1.69,0.677,-0.0357,-0.21,-0.226,0.504,0.118,0.56,-0.3,0.219
